Laboratory results published in PubChem BioAssay (NCATS).
Results filed as inconclusive are left out. Activity calls are given as the source filed them. Calls follow the shape of the dose curve; as a rule, active = well fitted inhibition curve with a large enough effect; inconclusive = small, poorly fitted or top-dose-only effect; inactive = flat fitted curve, though single readings scatter.

The molecules below were run on CRL-7250 (assay: qHTS assay to identify novel small-molecules to repurpose for Merkel cell carcinoma treatment (AID 1296009; also: nearly all actives have a fitted effect of over 60% in size)). Conditions: MCC and control cell lines, CellTiter-Glo viability, 72 h; series mostly up to 92 µM; activity change, negative = cytotoxicity: at the top concentration.
Summary of the method: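 qHTS format: cells treated with library compounds in DMSO across 8 (NPC) or 11 (MIPE) concentrations. Readout after 72 hr at 37 degree celsius was CellTiter-Glo luminescence.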
`Oc1ccc([C@H]2COc3cc(O)ccc3C2)cc1` was tested, and the “outcome” value was “inactive”.
With `O=C(/C=C/c1ccc(O)cc1)OC[C@H]1O[C@@H](OC(=O)/C=C/c2ccccc2)[C@H](O)[C@@H](O)[C@@H]1O` the “outcome” value was “inactive [at 17.4 µM]”.
`CC1=C2CC(C)(C)CC2C(O)C2=C(C1)C(=O)OC2O` (stereo not given) was tested, and the “outcome” value was “inactive”.
For `C=C1CC[C@@]2(OC1)O[C@H]1CC3[C@@H]4CC=C5C[C@@H](O)C[C@@H](O[C@@H]6OC[C@H](O)[C@H](O)[C@H]6O[C@@H]6O[C@@H](C)[C@H](O)[C@@H](O)[C@H]6O)[C@]5(C)C4CC[C@]3(C)[C@H]1[C@@H]2C` (stereo not given in full), the “outcome” value was “inactive [at 17.4 µM]”.
In the case of `COC(=O)c1cc(OC)c(O[C@@H]2O[C@@H](C)[C@H](O)[C@@H](O)[C@H]2O)c(OC)c1`, the “outcome” value is reported as “inactive”.
For `O=C(CN1C(=O)C2(CCCC2)NCC1c1cc(F)cc(F)c1)Nc1ccc2c(c1)CC1(C2)C(=O)Nc2ncccc21` (stereo not given), the “outcome” value was “inactive”.
For `NC(N)=NCCC[C@H](NC(=O)c1sccc1NS(=O)(=O)c1cccc2nsnc12)C(=O)O`, the “outcome” value was “inactive”.
In the case of `COc1ccc(C(=O)CC(=O)O)c2c1C=CC(C)(C)O2`, the “outcome” value is reported as “inactive”.
`CC1=C2C(=O)C=C(CO)C2C2OC(=O)C(CS(=O)(=O)O)C2C(OC(=O)Cc2ccc(O)cc2)C1` (stereo not given) was tested, and the “outcome” value was “inactive [at 17.4 µM]”.
In the case of `C/C(=C/CCC(CO)C1CCC2(C)C3CCC4C(C)(C)C(OC5OC(CO)C(O)C(O)C5O)CC(O)C45CC35CCC12C)COC1OC(CO)C(O)C(O)C1O` (stereo not given), the “outcome” value is reported as “inactive [at 17.4 µM]”.
With `O=C(Nc1ccccc1C(=O)NC1CCCCNC1=O)c1cc2ccccc2s1` (stereo not given) the “outcome” value was “inactive”.
In the case of `CN(Cc1ccc(C(=O)O)cc1)c1ccc(OCc2c(-c3c(Cl)cccc3Cl)noc2C2CC2)nc1C(F)(F)F`, the “outcome” value is reported as “inactive”.
`CC(=O)c1[nH]cc(CCC(=O)O)c1CC(=O)O` was tested, and the “outcome” value was “inactive”.
`COC(=O)C(CC1(O)c2ccccc2N2C(=O)C(C)(C)N(O)C21)n1cnc2ccccc2c1=O` (stereo not given) was tested, and the “outcome” value was “inactive [at 17.4 µM]”.
`COC(=O)C1=COC(OC2OC(CO)C(O)C(O)C2O)C2C1C=CC2(O)CO` (stereo not given) was tested, and the “outcome” value was “inactive [at 17.4 µM]”.
In the case of `C/C=C(\C)C1C(C)=CC2CCC(OS(=O)(=O)O)C(C)C2C1/C=C/C=C/C(=O)O` (stereo not given), the “outcome” value is reported as “inactive [at 17.4 µM]”.
`COC1OC(O)C2(CCC3(O2)C(C)CC2OC(=O)C4(C)CCCC3(C)C24)C1O` (stereo not given) was tested, and the “outcome” value was “inactive”.
In the case of `COc1cccc(CN(C(=O)CC(C)(C)C)[C@H]2C[C@H](C(=O)N3CCNCC3)N(Cc3ccc4c(c3)OCO4)C2)c1`, the “outcome” value is reported as “inactive”.
With `O=C(/C=C/c1ccccc1)OCC1=CC[C@@H]2C(C(=O)O)=CO[C@@H](O[C@@H]3O[C@H](CO)[C@@H](O)[C@H](O)[C@H]3O)[C@H]12` the “outcome” value was “inactive [at 17.4 µM]”.
`O=C(O)c1ccc(OC2OC(CO)C(O)C(O)C2O)cc1` (stereo not given) was tested, and the “outcome” value was “inactive”.
For `CC1(C)CCCC2(C)C1C(O)C=C(CO)C2(O)CO` (stereo not given), the “outcome” value was “inactive”.
With `Cc1ccnn1-c1ccc(C(=O)N2CCN(S(=O)(=O)c3ccc(Cl)c(C(F)(F)F)c3)CC2)cc1` the “outcome” value was “inactive”.
For `C=C1C(O)CC2C(C(=O)O)=COC(O[C@@H]3O[C@H](COC(=O)c4ccc(O)cc4)[C@@H](O)[C@H](O)[C@H]3O)C12` (stereo not given in full), the “outcome” value was “inactive [at 17.4 µM]”.
`N[C@@]1(C(=O)O)CC[C@H]2[C@H](C(=O)O)[C@H]21` was tested, and the “outcome” value was “inactive”.
With `CC(=O)O[C@@H]1CC2C(/C=C(\C)C(=O)[C@@]3(O)C[C@@H](C)[C@H](OC(=O)c4ccccc4)C3/C=C/1C)C2(C)C` (stereo not given in full) the “outcome” value was “inactive [at 17.4 µM]”.
With `COc1cc2ncnc(Nc3ccc(F)c(Cl)c3)c2cc1O` the “outcome” value was “inactive”.
With `CC(=O)[C@@H]1CC[C@]2(C(=O)O)CC[C@]3(C)C(CCC4[C@@]5(C)CC[C@H](O)C(C)(C)C5CC[C@]43C)C12` (stereo not given in full) the “outcome” value was “inactive [at 17.4 µM]”.
For `CC(C)C1(O[C@@H]2O[C@H](CO)[C@@H](O)[C@H](O)[C@H]2O)CC=C(CO)CC1` (stereo not given in full), the “outcome” value was “inactive”.
In the case of `COc1ccc(C)c2sc(NC(=O)c3ccncc3)nc12`, the “outcome” value is reported as “inactive”.
For `CC(C)C1C(OC(=O)/C=C/c2ccccc2)CC2(C)OC2CCC2(C)OC2C1O` (stereo not given), the “outcome” value was “inactive”.
In the case of `COC(=O)C1=CO[C@@H](O[C@@H]2O[C@H](CO)[C@@H](O)[C@H](O)[C@H]2O)[C@H]2[C@@H]1CC(OC)O[C@@H]2C` (stereo not given in full), the “outcome” value is reported as “inactive [at 17.4 µM]”.
With `CC1OC(OC2C(CO)OC(OCC3OC(OC(=O)C45CCC(C)(C)CC4C4=CCC6C7(C)CCC(OC8OC(C(=O)O)C(O)C(OC9OC(CO)C(O)C(O)C9O)C8O)C(C)(C)C7CCC6(C)C4(C)CC5)C(O)C(O)C3O)C(O)C2O)C(O)C(O)C1O` (stereo not given) the outcome was “inactive [at 9.27 µM]”.
`C[C@@H]1CC[C@]2(C(=O)O[C@@H]3O[C@H](CO)[C@@H](O)[C@H](O)[C@H]3O)CC[C@]3(C)C(=CCC4[C@@]5(C)C[C@@H](O)[C@H](O)[C@@](C)(C(=O)O[C@H]6[C@H](O)C[C@@]7(C)C(CC[C@]8(C)C7CC=C7[C@H]9[C@](C(=O)O[C@@H]%10O[C@H](CO)[C@@H](O)[C@H](O)[C@H]%10O)(CC[C@@H](C)[C@@]9(C)O)CC[C@]78C)[C@@]6(CO)C(=O)O)C5CC[C@]43C)[C@@H]2[C@]1(C)O` (stereo not given in full) was tested, and the outcome was “inactive [at 9.27 µM]”.
`O=C1NC(Cc2c[nH]c3ccccc23)C(=O)NC1Cc1cnc[nH]1` (stereo not given) was tested, and the “outcome” value was “inactive”.
With `OC[C@H]1O[C@@H](Oc2ccccc2)[C@H](O)[C@@H](O)[C@@H]1O` the “outcome” value was “inactive”.
For `CC1(C)CC[C@]2(C(=O)O[C@@H]3O[C@H](CO[C@@H]4O[C@H](CO)[C@@H](O)[C@H](O)[C@H]4O[C@@H]4O[C@H](CO)[C@@H](O)[C@H](O)[C@H]4O)[C@@H](O)[C@H](O[C@@H]4O[C@H](CO)[C@@H](O)[C@H](O)[C@H]4O)[C@H]3O)CC[C@]3(C)C(=CCC4[C@@]5(C)CC[C@@H](O)[C@@](C)(C(=O)O[C@@H]6O[C@H](CO)[C@@H](O)[C@H](O)[C@H]6O)C5CC[C@]43C)[C@@H]2C1` (stereo not given in full), the outcome was “inactive [at 9.27 µM]”.
For `COc1ccc(-c2ccc(-c3cn(C(=O)N4CCCCC4c4ccccc4)nn3)cc2)cc1` (stereo not given), the “outcome” value was “inactive”.
`Cn1ccnc1CCOC(c1cc2nccc(C(=O)O)c2[nH]1)c1ccccc1Cl` (stereo not given) was tested, and the “outcome” value was “inactive”.
In the case of `Cc1ccc(Cc2c(C)nc3nc(SCC(=O)NCCN4CCNCC4)nn3c2C)cc1`, the “outcome” value is reported as “inactive”.
In the case of `CC12CCC3C(C)(C)C(O)CCC3(C)C1Cc1c(oc(C(=O)O)cc1=O)O2` (stereo not given), the “outcome” value is reported as “inactive”.
